According to PubChem BioAssay AID624330 (Southern Research Specialized Biocontainment Screening …, 2012):
Out of some 340,000 compounds screened, about 2,100 (0.62%) were called active.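 How the source made its calls: active means first-screen hits whose inhibition reached a set limit at any dose in the follow-up dose series; inconclusive means inhibition above the set first-screen limit but never retested; inactive means the rest.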 These entries were drawn from the full list. Measured potencies and affinities stand elsewhere.

biological target: Rac GTPase-activating protein 1 (Homo sapiens) (UniProt Q9H0H5); assay: MgcRacGAP GTPase-activating activity inhibitors, confirmation, biochemical, ADP Hunter fluorescence, primary and confirmatory (AID 624330); details: MgcRacGAP-stimulated Rac1 GTP hydrolysis, at 30 µM, active compounds read high, GST-tagged Rac1 F28L mutant substrate;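 further: fluorescence reports GDP produced by GAP-driven GTP hydrolysis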
Sequence (Q9H0H5 whole entry, looked up): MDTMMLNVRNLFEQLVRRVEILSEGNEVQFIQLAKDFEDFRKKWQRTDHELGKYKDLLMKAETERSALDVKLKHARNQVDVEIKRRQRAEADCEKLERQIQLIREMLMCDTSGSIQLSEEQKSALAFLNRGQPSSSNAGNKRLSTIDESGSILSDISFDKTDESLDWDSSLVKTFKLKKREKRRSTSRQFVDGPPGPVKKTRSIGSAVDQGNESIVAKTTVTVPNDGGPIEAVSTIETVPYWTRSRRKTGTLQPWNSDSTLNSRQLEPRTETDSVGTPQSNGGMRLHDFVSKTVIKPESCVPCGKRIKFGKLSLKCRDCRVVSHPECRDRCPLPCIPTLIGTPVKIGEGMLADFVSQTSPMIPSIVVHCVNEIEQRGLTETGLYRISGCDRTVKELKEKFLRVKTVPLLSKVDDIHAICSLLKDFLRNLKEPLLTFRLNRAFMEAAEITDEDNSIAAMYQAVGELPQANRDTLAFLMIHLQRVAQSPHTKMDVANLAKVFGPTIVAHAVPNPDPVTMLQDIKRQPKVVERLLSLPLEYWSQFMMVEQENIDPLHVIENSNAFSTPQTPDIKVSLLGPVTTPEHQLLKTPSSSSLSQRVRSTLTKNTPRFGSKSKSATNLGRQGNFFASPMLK

inhibition, inactive:
CN1CCN(NC(=O)c2cc([N+](=O)[O-])cc([N+](=O)[O-])c2)CC1 -0.16%, CCC(C)NC(=O)CN(c1cc(C)cc(C)c1)S(=O)(=O)c1c(C)[nH]c(=O)[nH]c1=O (stereo not given) 9.01%, CCCC(=O)Nc1ccc2c(c1)nc(CCNC(=O)c1ccccc1)n2C 1.08%, Cc1nonc1CN(C)C(=O)c1cc(COc2ccc(F)cc2Cl)on1 1.26%, Cn1c(=O)c2c(nc(N3CCNCC3)n2Cc2cccc3ccccc23)n(C)c1=O 6.58%, Cc1cccc(C(=O)NCC(=O)NNC(=O)c2ccccc2O)c1 2.8%, Cc1ccc(NC(=O)c2cc(N3C(=O)CCC3=O)ccc2N2CCCCC2)cc1 5.7%, COc1ccc(N=Cc2c(O)[nH]c3ccccc23)cc1 9.26%, Oc1[nH]c2ccccc2c1C=Nc1ccccc1 11.5%, CCN(CC)c1ccc(N=Cc2ccc(N(CC)CC)cc2O)cc1 6.98%, CCN(CC)c1ccc(N=Cc2ccc([N+](=O)[O-])o2)cc1 25.9%, CC1(C)CC(=O)C=C(NCCN2CCN(C(=S)NC3CCCCC3)CC2)C1 -3.74%, CN(Cc1ccccc1)S(=O)(=O)c1ccc(Cl)nc1 11.5%, CCOC(=O)c1ccccc1NC(=O)COC(=O)CCNS(=O)(=O)c1cccs1 3.03%, COc1ccc(NC(=O)NNC(=O)C(C)Oc2ccc3ccccc3c2)cc1 (stereo not given) 3.58%, O=C(Nc1ccc(Nc2ccccc2)cc1)c1c(F)c(F)c(F)c(F)c1F -3.02%, S=C(NCCc1ccccc1)Nc1ccc(Nc2ccccc2)cc1 26.5%, O=C(Nc1ccc(Nc2ccccc2)cc1)C(Cl)(Cl)Cl 12.3%, Cc1ccc(Nc2ccccc2)cc1 6.69%, Cc1ccc(C)c(OCCC(=O)OCC(=O)Nc2cc(S(=O)(=O)N3CCCCC3)ccc2C)c1 0.95%, CC1CCN(C(=O)c2ccc(NS(=O)(=O)c3ccc4[nH]c(=O)[nH]c4c3)cc2)CC1 8.71%, CN(CC(=O)O/N=C(\N)c1ccc([N+](=O)[O-])cc1)S(=O)(=O)c1ccccc1 -3.85%, O=C(/C=C/C(Cl)(Cl)Cl)Nc1ccc(Cl)cc1 9.68%, CC1=NN(c2ccccc2)C(=O)C1C=Nc1ccccc1O (stereo not given) 14.8%, CC1=NN(c2ccccc2)C(=O)C1C(=O)c1ccccc1 (stereo not given) 12.2%, O=C(NC1(C(F)(F)F)C(=O)Nc2c1c(=O)[nH]c(=O)n2Cc1ccccc1)c1ccco1 (stereo not given) 6.82%, OCCCN1CCN(CCCOc2ccccc2-c2ccccc2)CC1 5.09%, c1ccc(-c2ccccc2OCCCN2CCOCC2)cc1 27.2%, OCCN1CCN(CCOc2ccccc2-c2ccccc2)CC1 -0.13%, CCOc1ccccc1OCCOCCN1CC(C)OC(C)C1 (stereo not given) 17.3%, CC1CN(CCOc2ccccc2-c2ccccc2)CC(C)O1 (stereo not given) 18%, c1ccc(-c2ccccc2OCCOCCN2CCNCC2)cc1 31.8%, CCN1CCN(CCOc2ccccc2-c2ccccc2)CC1 7.05%, c1ccc(-c2ccccc2OCCOCCN2CCCCC2)cc1 17.9%, Cc1ccc(C(=O)COC(=O)c2cnccn2)cc1 -2.3%, O=C(C1CCCN(S(=O)(=O)c2ccc(Cl)cc2)C1)N(Cc1cccs1)C1CC1 (stereo not given) 6.33%, CCn1c(SCC(=O)Nc2cc(C)on2)nnc1-c1ccc(OC)cc1 -3.69%, OC(CNCc1cccs1)c1ccccc1 (stereo not given) 8.64%, COc1cccc(CN2CCN(S(=O)(=O)c3ccc(Cl)s3)CC2)c1 -1.96%, CCOc1ccc(/C=N/n2cc(-c3ccccc3)[nH]c2=S)cc1 7.02%, CCOC(=O)C1(C(=O)OCC)NC(=O)CC1CC(C)C (stereo not given) 0.34%, COc1ccc(NC(=S)NCCc2ccc(F)cc2)c(OC)c1 5.59%, CC1CN(C(=O)CCCN2C(=O)c3ccccc3C2=O)CC(C)O1 (stereo not given) -0.39%, Cc1ccccc1OCCCCCn1ccnc1 2.87%, C/C=C/c1ccc(OCCCCOc2ccc(OC)cc2)c(OC)c1 8.38%, Clc1ccccc1OCCCCn1ccnc1 -1.42%, CC1CN(CN2C(=O)c3ccccc3C2=O)CC(C)O1 (stereo not given) -0.88%, Fc1ccccc1OCCCCCN1CCCC1 10.2%, C/C=C/c1ccc(OCCCCN2CCC(C)CC2)c(OC)c1 17.4%, Fc1ccccc1OCCCCN1CCCCC1 24.8%, CCn1c2ccccc2c2cc(NC(=O)COC(=O)c3cc(S(N)(=O)=O)c(Cl)cc3Cl)ccc21 11.3%, O=C(Nc1nnc(C2CC2)s1)C1Cc2ccccc2CN1C(=O)c1ccco1 (stereo not given) 6.66%, c1cn(CCCNc2ncnc3nc[nH]c23)cn1 8.22%, CCCNC(=O)CNC(=S)N(Cc1ccccc1F)C1CCCCC1 8.76%, CCCN(CC(=O)Nc1ccc(F)c(F)c1F)C(=O)Cn1c(=O)cnc2ccccc21 5.6%, O=C(OCC(=O)N1CCc2ccccc2C1)c1c(F)cccc1Cl 4.76%, O=C1CN(C(=O)COC(=O)c2ccc(N3CCCCCC3)c([N+](=O)[O-])c2)c2ccccc2N1 13.5%, COc1ccc(NC(=O)CN(C)C(=O)Cn2c(=O)oc3ccccc32)cc1 3.28%, COc1cc(/C=C2/C(=O)CNC2=O)ccc1O 28.6%, COc1ccc(/C=C2\CC/C(=C\c3ccc(OC)c(OC)c3)C2=O)cc1OC 4.49%, COc1cc(/C=C2/CC/C(=C/c3ccc(O)c(OC)c3)C2=O)ccc1O 22%, CCN1C/C(=C/c2ccc(OC)c(O)c2)C(=O)/C(=C/c2ccc(OC)c(O)c2)C1 8.1%, COc1ccc(/C=C2\CN(Cc3ccccc3)C/C(=C\c3ccc(OC)c(O)c3)C2=O)cc1O 7.6%, CCOc1cc(/C=C2\CCn3c2nc2cc(Cl)ccc2c3=O)ccc1O 15.1%, CCOc1cc(/C=C2\CCCC(C(=O)C(F)(F)F)=C2O)ccc1O 25.9%, CCOc1cc(/C=C2/C(=O)ON=C2C)ccc1O 21.6%, O=C(CSc1nnc(NC(=O)c2ccccc2F)s1)NC1CC1 2.69%, NNC(=O)c1ncoc1-c1ccc(Cl)cc1 5.93%, C=CCN1CC2CC3(COc4cc(C)cc(C)c4)C=CC2(O3)C1=O (stereo not given) 14.1%, Cc1ccc(C(=O)OCC(=O)Nc2ccc(F)c(Cl)c2)o1 5.92%, COc1ccc(CNC(=O)C[C@H]2C[C@H](C(=O)N3CCOCC3)[C@@]3(C)c4[nH]c5cc(-c6ccco6)ccc5c4CCN3C2=O)cc1OC 15.1%, O=C(C=Cc1ccccn1)c1ccccc1 3.53%, CCO[C@@H]1OC(C(=O)N2CCOCC2)=C[C@H](c2ccc(Br)cc2)[C@H]1CCCO 9.4%, CC(C)CCNC(=O)C(c1ccncc1)N(C(=O)Cn1nnc(-c2ccc(F)cc2)n1)c1ccccc1F (stereo not given) 2.28%, CSc1ccccc1NC(=O)CSc1n[nH]c(C)c1[N+](=O)[O-] 8.49%, Nc1nonc1-n1nnc(C(=O)N/N=C/c2ccc(OCc3ccccc3F)cc2)c1CN1CCCCC1 -2.32%, CN1C(=O)/C(=C/c2ccc(O)c([N+](=O)[O-])c2)N(C)C1=S 12.6%, COc1cc(/C=C2/C(=O)N(C)C(=S)N2C)ccc1OCc1cccc(F)c1 8.12%, CCc1cc(=O)oc2c(C)c(OCC(=O)NCCCn3ccnc3)ccc12 5.6%, O=C(C[C@@H]1C[C@@H]2c3cc(NS(=O)(=O)c4ccc(F)cc4)ccc3O[C@@H]2[C@@H](CO)O1)NC1CCCCC1 7.42%, O=C(NCc1cccs1)c1nc2ncccn2n1 10.9%, CSc1cccc(NC(=S)N(CCC(C)C)C2CCN(C(C)C)CC2)c1 1.15%, CC(=O)c1ccc(Nc2ccc(-c3ccccc3C)nn2)cc1 2.32%, COc1ccccc1-c1ccc(Nc2ccc(C(=O)N3CCOCC3)cc2)nn1 2.87%, O=C(NCc1ccncc1)C(=O)N/N=C/c1cccnc1 -4.63%, Cc1ccc(O)c(CN(C)Cc2cc(C)ccc2O)c1 -9.02%, O=P(Cc1ccccc1O)(c1ccccc1)c1ccccc1 3.4%, COc1ccc(S(=O)(=O)NC(C)C(=O)Nc2cccc(C(C)=O)c2)cc1 (stereo not given) 8.82%, CCN(CC)CCn1c2ccccc2c2nc3ccccc3nc21 11.3%, CCc1cc2c(=O)c(-c3nc4ccccc4n3C)c(C)oc2c(CN(CC)CC)c1O 8.27%, O=C(c1cccnc1)N1CCN(S(=O)(=O)c2ccc(S(=O)(=O)N3CCCC3)cc2)CC1 2.14%, CCc1ccc(N(CC(=O)Nc2ccc(OC)cc2OC)S(C)(=O)=O)cc1 6.83%, Cc1cc(N2C(=O)C3C4CCC(C4)C3C2=O)no1 (stereo not given) -3.98%, O=C(CCCc1cccs1)N1CCN(S(=O)(=O)c2ccccc2Br)CC1 8.03%, CC(=O)NC(NC(=S)Nc1ccc(N=Nc2ccccc2)cc1)C(Cl)(Cl)Cl (stereo not given) 7.33%
